# Measurements reported in ChEMBL document CHEMBL3988442, “University of Dundee, Small-Polar-MMV Screening Library” (2021).
# The whole screen tested about 69,000 compounds, of which about 1,000 (1.4%) showed an effect of 50% or more. This is one part of a sample in which strong results are shown more often than they occur.
# Test system: Leishmania donovani
# Assay: Leishmania intramacrophage assay
# Format: functional, organism-based
# Parameters: scale not given: in the data most compounds retested in dose-response had high values
smiles,measurement,setting,value
COC1COC2(CCN(Cc3ccc4c(c3)OCO4)CC2)C1.O=C(O)C(F)(F)F (configuration not stated),Percent Effect,"30.3 µM, […]",2.758%
CC(C)n1c(C2CCCN(CC(N)=O)C2)nc2ccccc21 (configuration not stated),Percent Effect,"30.3 µM, […]",0.009374%
CC(C)n1c(C2CCCN(CCS(C)(=O)=O)C2)nc2ccccc21 (configuration not stated),Percent Effect,"30 µM, 30.03 µM",13.25%
CC(C)OCCCN1CCCC(c2nc3ccccc3n2C(C)C)C1 (configuration not stated),Percent Effect,"30 µM, 30.03 µM",51.41%
CC(C)c1noc(OCc2cccc(C#N)c2)n1,Percent Effect,"30.3 µM, […]",36.94%
CN1CCN(Cc2noc(-c3cc(-c4ccccc4F)n[nH]3)n2)CC1,Percent Effect,"30.3 µM, […]",-14.35%
c1cc2c(cc1-n1nc(C3CC3)nc1-c1csnn1)OCCO2,Percent Effect,"30.3 µM, […]",-0.4467%
CC(CNC(=O)c1c[nH]nn1)Oc1ccc(Cl)cc1 (configuration not stated),Percent Effect,"30.3 µM, […]",-48.71%
c1cc(C2CCN(c3ncnc4c3CCNCC4)CC2)ccn1,Percent Effect,"30.3 µM, […]",3.191%
c1ccc(C2CCCN(c3ncnc4c3CCNC4)CC2)cc1 (configuration not stated),Percent Effect,"30.3 µM, […]",74.19%
c1ccn2c(C3CCCN(c4ncnc5c4CCNC5)C3)nnc2c1 (configuration not stated),Percent Effect,"30.3 µM, […]",-1.091%
Clc1cccc(C2CCN(c3ncnc4c3CCNC4)C2)c1 (configuration not stated),Percent Effect,"30.3 µM, […]",76.01%
c1ccc(C2CCN(c3ncnc4c3CCNC4)CC2)cc1,Percent Effect,"30.3 µM, […]",29.27%
c1ccc2c(c1)CN(c1ncnc3c1CCNC3)CCO2,Percent Effect,"30.3 µM, […]",24.34%
N#Cc1cc(C(F)(F)F)ccc1NCC1CCS(=O)(=O)CC1,Percent Effect,"30.3 µM, […]",3.711%
O=C(c1cc[nH]n1)N1CCC(c2cc(Nc3ccccn3)n[nH]2)CC1,Percent Effect,"30.3 µM, […]",6.823%
Cc1ccc(NC2CCN(C(=O)c3cccc4[nH]ncc34)CC2)nn1,Percent Effect,"30.3 µM, […]",16.62%
COc1ccccc1C(C)CC(=O)N1CC[C@H](O)C1 (some centres not stated),Percent Effect,"30.3 µM, […]",5.433%
Cc1cc(CCC(=O)N2CC[C@H](O)C2)ccc1Br,Percent Effect,"30.3 µM, […]",-18.41%
Cc1ccccc1C(C)CC(=O)N1CC[C@H](O)C1 (some centres not stated),Percent Effect,"30.3 µM, […]",50.74%
COCCNc1ccccc1CNC(=O)NCc1cnc(C)s1,Percent Effect,"30.3 µM, […]",19.41%
c1cnn(CC2CCCN2Cc2nc(-c3ccoc3)no2)c1 (configuration not stated),Percent Effect,"30 µM, 30.03 µM",-37.38%
Cn1nc(C(=O)NCc2ccccc2C(F)(F)F)c2c1CCS(=O)(=O)C2,Percent Effect,"30.3 µM, […]",36.38%
CCN1CC2(CCCCN2C(=O)c2ccsc2)CC1=O (configuration not stated),Percent Effect,"30.3 µM, […]",22.42%
C=C1C(C)(C)[C@H]2CC[C@]1(C(=O)N1CCC(Cn3cc(CO)nn3)CC1)C2,Percent Effect,"30.3 µM, […]",-11.33%
Cc1nc(CN2CCC3(C2)CN(Cc2ccco2)C3)cs1,Percent Effect,"30.3 µM, […]",58.57%
Cc1nc(CN2CCN(C(=O)CCc3ccco3)CC2)cs1,Percent Effect,30 µM,15.52%
Cc1nc(CN2CCC23CCN(Cc2ccco2)CC3)cs1,Percent Effect,"30.3 µM, […]",53.61%
Cc1nc(CN2CCC3(CCCN(Cc4ccoc4)C3)C2=O)cs1.O=C(O)C(F)(F)F.O=C(O)C(F)(F)F (configuration not stated),Percent Effect,"30.3 µM, […]",15.73%
Cc1nc(CN2C(=O)CCC23CCN(Cc2ccco2)CC3)cs1,Percent Effect,"30.3 µM, […]",23.38%
Cc1nc(CN2CCC23CCN(C(=O)c2ccco2)CC3)cs1,Percent Effect,"30.3 µM, […]",26.24%
Cc1nc(CN2C(=O)CCC23CCN(Cc2ccoc2)CC3)cs1.O=C(O)C(F)(F)F.O=C(O)C(F)(F)F,Percent Effect,"30.3 µM, […]",9.105%
